Our source for the outcome and AC50 values is PubChem BioAssay (EPA / NIEHS).

Active and inactive are the calls of the source. How the source made its calls: active means hit-call score of the fitted dose curve at least 0.9, where 1 is the maximum; inactive means score below 0.9.

Read-out in test [1]: Interleukin-1 alpha (IL1a), IL1A (gene 3552)
In words: BSK_KF3CT_IL1a: BioMAP Diversity Plus: KF3CT Assay for Interleukin-1 alpha (IL1a) Biomarker Activity (AID 2283070). To be noted: primary human keratinocytes with fibroblasts; actives raise or lower the signal. Summed up: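 Primary skin co-culture (keratinocytes, foreskin fibroblasts), 24 h exposure; ELISA for IL-1a; bidirectional curve fit vs DMSO.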

Read-out in test [2]: TIMP metallopeptidase inhibitor 2 (TIMP2), TIMP2 (gene 7077)
In words: BSK_KF3CT_TIMP2: BioMAP Diversity Plus: KF3CT Assay for TIMP metallopeptidase inhibitor 2 (TIMP2) Biomarker Activity (AID 2283071). To be noted: primary human keratinocytes with fibroblasts; actives raise or lower the signal. Put shortly: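 ELISA readout of TIMP-2 in keratinocyte plus foreskin fibroblast co-cultures (human skin primary cells), 24 h post-dose. Gain or loss of signal fitted relative to DMSO.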

Read-out in test [3]: Transforming growth factor beta 1 (TGFb1), TGFB1 (gene 7040)
As to the kind of experiment: BSK_KF3CT_TGFb1: BioMAP Diversity Plus: KF3CT Assay for Transforming growth factor beta 1 (TGFb1) Biomarker Activity (AID 2283072). The conditions noted are these: primary human keratinocytes with fibroblasts; actives raise or lower the signal. Put shortly:
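Read-out: ELISA for TGF-b1 in keratinocyte/foreskin fibroblast human skin co-culture, 24 h after dosing; bidirectional curve fit vs DMSO baseline; gain or loss of signal scored.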

Read-out in test [4]: C-C motif chemokine 2 (Homo sapiens) (UniProt P13500)
In words: BSK_KF3CT_MCP1: BioMAP Diversity Plus: KF3CT Assay for Monocyte Chemoattractant Protein 1 (MCP1/CCL2) Biomarker Activity (AID 2283073). To be noted: primary human keratinocytes with fibroblasts; actives raise or lower the signal. Put shortly:
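ELISA readout of MCP-1 after 24 h chemical dosing of a human skin primary co-culture of keratinocytes and foreskin fibroblasts. Activity was fitted in both directions against DMSO.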

Read-out in test [5]: Matrix Metallopeptidase 9 (MMP9), MMP9 (gene 4318)
As to the kind of experiment: BSK_KF3CT_MMP9: BioMAP Diversity Plus: KF3CT Assay for Matrix Metallopeptidase 9 (MMP9) Biomarker Activity (AID 2283074).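 On AC50: MMP9 protein level quantified by ELISA in the co-culture.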 The conditions noted are these: primary human keratinocytes with fibroblasts; actives raise or lower the signal. Put shortly: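 ELISA read-out of MMP-9 at 24 h post-dosing in a co-culture of human skin keratinocytes and foreskin fibroblasts. Gain or loss of signal was fitted in both directions against DMSO.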

Read-out in another test: CD40, CD40 (gene 958)
In words: BSK_LPS_CD40: BioMAP Diversity Plus: LPS Assay for CD40 Biomarker Activity (AID 2283076). To be noted: primary human HUVEC with PBMC; actives raise or lower the signal. Summed up: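 Cells were dosed, incubated 24 h, then assayed for CD40 by ELISA. Gain or loss of signal was analysed relative to DMSO controls. The culture paired human umbilical vein endothelium with peripheral blood mononuclear cells.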

Read-out in test [6]: E-selectin (Homo sapiens) (UniProt P16581)
In words: BSK_LPS_Eselectin: BioMAP Diversity Plus: LPS Assay for Eselectin Biomarker Activity (AID 2283077). The conditions noted are these: primary human HUVEC with PBMC; actives raise or lower the signal. Summed up:
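Primary human vascular co-culture (endothelium plus PBMC) was dosed with chemical, then E-selectin quantified by ELISA at 24 h. Endpoint values derive from bidirectional curve fitting relative to DMSO.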

Read-out in test [7]: Interleukin-8 (IL8), CXCL8 (gene 3576)
As to the kind of experiment: BSK_LPS_IL8: BioMAP Diversity Plus: LPS Assay for Interleukin-8 (IL8) Biomarker Activity (AID 2283078). To be noted: primary human HUVEC with PBMC; actives raise or lower the signal. Summed up: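 Readout is IL-8 by ELISA, taken 24 h after compounds were added to LPS-stimulated endothelial/PBMC co-cultures. Both increases and decreases relative to DMSO control were scored through bidirectional fitting.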

Test [8] is described as follows: BSK_LPS_SRB: Viability Assessment in the BioMAP Diversity Plus: LPS Assay (AID 2283079).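 Further: total protein by sulforhodamine B absorbance as a cytotoxicity measure; measured one day after compound addition.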 To be noted: primary human HUVEC with PBMC. Summed up: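 Readout is SRB absorbance at 560 nm (0.1% stain, TCA-fixed parallel cultures) as a total-protein cytotoxicity measure. Cells: primary human umbilical vein endothelium plus peripheral blood mononuclear cells, 24 h after chemical exposure; DMSO served as baseline.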

Read-out in test [9]: urokinase plasminogen activator (uPA), PLAU (gene 5328)
As to the kind of experiment: BSK_KF3CT_uPA: BioMAP Diversity Plus: KF3CT Assay for urokinase plasminogen activator (uPA) Biomarker Activity (AID 2283075). To be noted: primary human keratinocytes with fibroblasts; actives raise or lower the signal. Summed up: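 Skin co-culture (keratinocytes + foreskin fibroblasts), human primary; 24 h post-dose; uPA by ELISA; gain/loss fit vs DMSO baseline.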

Sequence of E-selectin (Homo sapiens) (P16581 whole entry, looked up): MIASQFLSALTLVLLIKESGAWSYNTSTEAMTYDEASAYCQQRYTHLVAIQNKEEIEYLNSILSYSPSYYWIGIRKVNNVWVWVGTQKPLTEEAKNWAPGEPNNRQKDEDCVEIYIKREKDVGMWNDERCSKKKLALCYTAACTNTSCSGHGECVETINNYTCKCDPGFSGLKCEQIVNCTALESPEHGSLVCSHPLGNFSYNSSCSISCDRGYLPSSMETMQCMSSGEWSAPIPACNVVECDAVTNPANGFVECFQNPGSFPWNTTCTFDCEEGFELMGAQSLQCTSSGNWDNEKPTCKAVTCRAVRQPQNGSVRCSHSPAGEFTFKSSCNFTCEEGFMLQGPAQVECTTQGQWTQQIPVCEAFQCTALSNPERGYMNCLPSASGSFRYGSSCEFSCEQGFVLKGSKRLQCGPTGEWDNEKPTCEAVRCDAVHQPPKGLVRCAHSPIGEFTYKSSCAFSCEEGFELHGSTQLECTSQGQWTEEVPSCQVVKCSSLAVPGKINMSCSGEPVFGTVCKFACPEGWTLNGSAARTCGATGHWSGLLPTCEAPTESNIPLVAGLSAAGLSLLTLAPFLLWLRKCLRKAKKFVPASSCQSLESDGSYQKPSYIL

With `CC(C)(C)C(=O)C(Oc1ccc(Cl)cc1)n1cncn1` (centres undefined), the outcome is “inactive” in [1]; “inactive” in [2]; “inactive” in test [3]; “inactive” in test [4]; “inactive” in test [5]; “inactive” with CD40, CD40 (gene 958). For the same molecule, the outcome in [6], in [7] and in test [8] was inactive.
`COc1cc(OC)nc(NC(=O)NS(=O)(=O)c2ncccc2OCC(F)(F)F)n1`: the result in test [1], in [2], in test [3], in test [4], in [5] and in test [9] was inactive. Besides, the outcome in the test with CD40, CD40 (gene 958) was “inactive”; in test [6], “inactive”; in [7], “inactive”; in test [8] it was “inactive”.
As for `COCC(C)N(C(=O)CCl)c1c(C)csc1C` (centres undefined), the outcome in test [1], in test [2], in test [3], in [4], in [5] and in test [9] was inactive. Moreover, the outcome was “inactive” with CD40, CD40 (gene 958); “inactive” in test [6]; “inactive” in [7]; “inactive” in [8].
In the case of `COC(=O)NS(=O)(=O)c1ccc(N)cc1`, the outcome is “inactive” in test [1]; “inactive” in test [2]; “inactive” in [3]; “inactive” in [4]; “inactive” in test [5]; “inactive” with CD40, CD40 (gene 958). The result in test [6], in [7] and in [8] was inactive.
For orientation: AC50 means the concentration at which the activity in the assay is half-maximal. As for `CC(C)Oc1cccc(NC(=O)c2ccccc2C(F)(F)F)c1`, the outcome in [1], in test [2], in test [3], in test [4], in test [5] and in [9] was inactive. Moreover, the outcome with CD40, CD40 (gene 958) is “inactive”; in test [6], “inactive”; in [7], “inactive”. For the same molecule, in test [8], the AC50 was 16.7 µM (active).
As to `CCN(CC)C(=O)C(C)Oc1cccc2ccccc12` (centres undefined), the result in [1], in test [2], in test [3], in [4], in test [5] and in test [9] was inactive. For the same molecule, the outcome in the test with CD40, CD40 (gene 958) was “inactive”; in test [6], “inactive”; in [7], “inactive”; in test [8], “inactive”.
As to `N#Cc1c[nH]cc1-c1cccc2c1OC(F)(F)O2`, the outcome in [1], in test [2], in test [3], in [4], in test [5] and in [6] was inactive. Also, the outcome in test [7] was inactive. The AC50 with CD40, CD40 (gene 958) is 7.2 µM (active); in test [8], 8.62 µM (active).
Consider `CC1(C)C(C=C(Cl)Cl)C1C(=O)OC(C#N)c1cccc(Oc2ccccc2)c1` (centres undefined), for which the result in test [1], in test [2], in test [3], in [4], in test [5] and in [9] was inactive. In addition, the outcome was “inactive” with CD40, CD40 (gene 958); “inactive” in test [6]; “inactive” in test [7]. In addition, the AC50 in test [8] is 3.97 µM (active).
For the molecule `CS(=O)(=O)c1ccc(C(=O)C2C(=O)CCCC2=O)c([N+](=O)[O-])c1`, the outcome in test [1], in [2], in test [3], in test [4], in [5] and in test [9] was inactive. The outcome with CD40, CD40 (gene 958) is “inactive”; in test [6], “inactive”; in test [7], “inactive”; in [8], “inactive”.
Take `CCOc1cc(C(C)(C)C)ccc1C1COC(c2c(F)cccc2F)=N1` (centres undefined): the concentration at half-maximal activity (AC50) was 11.2 µM (active) in test [1]; 15.1 µM (active) in test [2]; 33 µM (active) in test [3]; 20 µM (active) in test [4]; 14.8 µM (active) in test [5]; 27.1 µM (active) in [9]. Besides, the half-maximal activity concentration (AC50) in the test with CD40, CD40 (gene 958) was 29.2 µM (active); in [6], 33.2 µM (active); in test [7], 26 µM (active); in test [8] it was 26.2 µM (active).
In the case of `C=C(C)CN(CC)c1c([N+](=O)[O-])cc(C(F)(F)F)cc1[N+](=O)[O-]`, the outcome in [1], in test [2], in test [3], in [4], in [5] and in test [9] was inactive. Besides, the result in test [6], in [7] and in [8] was inactive. For the same molecule, in the test with CD40, CD40 (gene 958), the AC50 is 20 µM (active).
In the case of `OC(c1ccc(Cl)cc1)(c1ccc(Cl)cc1)C(Cl)(Cl)Cl`, the AC50 in [1] was 8.05 µM (active); in test [2], 9.48 µM (active); in test [3], 9.69 µM (active); in [4], 11 µM (active); in [5], 7.26 µM (active); in [9], 7.28 µM (active). The AC50 with CD40, CD40 (gene 958) was 30.5 µM (active); in test [6] it was 30.9 µM (active); in test [7] it was 30.6 µM (active).
On to `CS(=O)(=O)c1cc(C(F)(F)F)ccc1C(=O)c1cnoc1C1CC1`, for which the outcome in test [1], in [2], in test [3], in test [4], in test [5] and in test [9] was inactive. Further, the outcome with CD40, CD40 (gene 958) was “inactive”; in test [6], “inactive”; in test [7] it was “inactive”; in test [8] it was “inactive”.
Regarding `COC(=O)NC(=S)Nc1ccccc1NC(=S)NC(=O)OC`, the result in test [1], in [2], in test [3], in test [4], in test [5] and in [9] was inactive. Further, the outcome in the test with CD40, CD40 (gene 958) is “inactive”; in [6] it was “inactive”; in test [7], “inactive”; in [8], “inactive”.
In the case of `CN=C=S`, the result in test [1], in [2], in test [3], in [4], in test [5] and in [9] was inactive. Moreover, the outcome in the test with CD40, CD40 (gene 958) was “inactive”; in [6] it was “inactive”; in test [7] it was “inactive”; in test [8], “inactive”.
For `Nc1c(Cl)c(Cl)nc(C(=O)O)c1Cl`, the outcome is “inactive” in test [1]; “inactive” in test [2]; “inactive” in [3]; “inactive” in test [4]; “inactive” in test [5]; “inactive” with CD40, CD40 (gene 958). In addition, the outcome in test [6], in [7] and in test [8] was inactive.
For the molecule `CC(C)N1C(=O)N(c2ccccc2)CSC1=NC(C)(C)C`, the AC50 in [1] is 26.3 µM (active); in test [5], 31.6 µM (active); with CD40, CD40 (gene 958), 28.2 µM (active); in test [6] it was 30.6 µM (active); in test [7], 17.1 µM (active); in test [8] it was 34 µM (active). Further, the outcome in test [2], in test [3], in [4] and in test [9] was inactive.
As for `Clc1cccc(C(Cl)(Cl)Cl)n1`, the result in [1], in [2], in test [3], in test [4], in test [5] and in test [9] was inactive. The outcome in the test with CD40, CD40 (gene 958) is “inactive”; in [6], “inactive”; in [7], “inactive”; in [8], “inactive”.
With `CSC(=O)c1c(C(F)F)nc(C(F)(F)F)c(C(=O)SC)c1CC(C)C`, the result in [1], in [2], in test [3], in test [4], in [5] and in test [9] was inactive. Besides, the concentration at half-maximal activity (AC50) with CD40, CD40 (gene 958) was 16.3 µM (active); in [6], 5.05 µM (active); in test [8] it was 26.3 µM (active).
For `Cc1cc(C)nc(Nc2ccccc2)n1`, the outcome in test [1], in [2], in [3], in [4], in [5] and in [9] was inactive. For the same molecule, the outcome in the test with CD40, CD40 (gene 958) is “inactive”; in [6], “inactive”; in test [8], “inactive”. In addition, in [7], the AC50 is 26.8 µM (active).
